Assay outcomes deposited in PubChem BioAssay by The Scripps Research Institute Molecular Screening Center.
In the library only some 3.4% were active in any assay of this set; here they are far more common.
MITF inh – blocks human microphthalmia-associated transcription factor | inhibition, % at 2.6 µM | hit rate 0.91% among 650,000 | AlphaScreen MITF homodimerization, bead proximity signal | O75030 | AID 1259374; in the data active = inhibition above about 50%;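 note: 0% = vehicle wells with protein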
FBW7 act – activators of human E3 ligase FBW7; Q969H0; AID 1259310; hit rate 0.13% among 650,000; AlphaScreen FBW7–phospho-cyclin E peptide binding, activator screen; normalized activity (activation), % at 26.1 µM; in the data active = normalized activity above about 1.9%;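 note: purified mutant Fbw7 with reduced substrate affinity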
GPR151 activ – activators of human GPR151 | activation, % at 11.2 µM | Q8TDV0 | hit rate 1% among 650,000 | PathHunter beta-arrestin GPR151 cells, luminescence; in the data active = activation above about 4.9%;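 note: 0% = median of compound wells and 100% = cells with positive control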
Target sequence (Q8TDV0 whole entry, looked up): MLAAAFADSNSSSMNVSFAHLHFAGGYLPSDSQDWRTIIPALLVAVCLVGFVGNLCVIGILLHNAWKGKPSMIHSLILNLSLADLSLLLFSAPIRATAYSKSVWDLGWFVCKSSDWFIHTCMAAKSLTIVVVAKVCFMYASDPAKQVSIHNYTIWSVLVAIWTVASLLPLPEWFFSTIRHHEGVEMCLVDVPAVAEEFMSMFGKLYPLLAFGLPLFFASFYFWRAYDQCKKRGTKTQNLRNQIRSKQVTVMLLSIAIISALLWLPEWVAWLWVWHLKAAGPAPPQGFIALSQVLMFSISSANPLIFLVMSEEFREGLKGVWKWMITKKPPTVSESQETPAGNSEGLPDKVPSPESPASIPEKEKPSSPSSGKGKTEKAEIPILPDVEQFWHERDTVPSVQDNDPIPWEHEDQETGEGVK
TEAD-YAP inh – TEAD-YAP interaction inhibition | hit rate 1.4% among 640,000 | inhibition, % at 9.12 µM | HEK-TIYL cells, TEAD-Gal4/YAP UAS-luciferase luminescence | AID 1259422; in the data active = inhibition above about 32%;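 note: 0% = median of test compound wells and 100% = reference inhibitor wells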
* hit, by the source's call; ! = a repeat was not active.

SMILES | MITF inh | FBW7 act | GPR151 activ | TEAD-YAP inh
CN1CCc2c(sc(NC(=O)c3nc4ccccc4s3)c2C(N)=O)C1 | 14 | 0 | 1 | -19
Cc1ccccc1Nc1ncnc2c1nc1n2CCCCC1 | -3 | 0 | -1 | -49
CN(C)/C=N/C1=C(C#N)C(c2ccc3c(c2)OCO3)c2ccc3ccccc3c2O1 (stereo not drawn) | -7 | 0 | 1 | 45*
Nc1c(N2CCCC2)cc(O)c2c1C(=O)c1ccccc1C2=O | 77* | 0 | -2 | -55
COc1ccc(-c2noc(CN(C)CC(O)c3ccccc3)n2)c(OC)c1OC (stereo not drawn) | 7 | 0 | 0 | 0
COC(=O)c1ccc(/C=C2\Oc3c(ccc(O)c3CN3CCC(C)CC3)C2=O)cc1 | -2 | -1 | 1 | 4
Cc1ccc(-n2c(C)cc(C(=O)COC(=O)c3ccc[nH]c3=O)c2C)cc1 | 10 | 0 | 0 | -30
COC(=O)c1ccc(/C=N/NC(=O)C2COc3ccccc3O2)cc1 (stereo not drawn) | -15 | 0 | 1 | 12
Cc1ccc2onc(CNC(=O)N3CCCC3)c2c1 | -2 | 0 | 3 | -4
COc1ccc(-c2cncc3ccc(C(=O)N[C@@H](C)c4ccccc4)nc23)cc1 | -13 | 0 | -1 | 50*
CC(C)(C)c1cc(-c2nc3ccccc3[nH]2)n[nH]1 | -2 | 0 | -10 | 96*
Cc1cc(C)c2c(N)c(C(=O)Nc3ccccn3)sc2n1 | -2 | 0 | -5 | 95*
CSCCC(NS(=O)(=O)c1ccc2c3c(cccc13)C(=O)N2C)C(=O)O (stereo not drawn) | 12 | 0 | 0 | 6
CCN(CC)c1nc2cc(OC)ccc2cc1C#N | -17 | 2.3* | -1 | 23
O=C(O)C1Nc2c(C(=O)N3CCOCC3)cccc2C2C=CCC12 (stereo not drawn) | 58* | -1 | 1 | 0
C=CCn1c(SCC(=O)Nc2sccc2C(N)=O)nnc1-c1ccccc1 | 5 | 0 | -1 | 26
CC(C)(C)c1nnc(N/N=C/c2ccccc2O)[nH]c1=O | 96* | 0 | 1 | 82*
O=c1c(-c2ccc(O)cc2)coc2cc(O)cc(O)c12 | 15 | 0 | -2 | 44*!
Cn1ccc(C(=O)NCC2CCC3(CCN(Cc4cc(F)cc(F)c4)CC3)O2)n1 (stereo not drawn) | 15 | 0 | -1 | -2
CN1CCN(CCOc2cccc([N+](=O)[O-])c2)CC1 | 3 | 0 | 0 | 8
Cn1ncc2c(Nc3ccc(F)cc3)ncnc21 | 6 | 0 | -1 | 5
OC(CNc1ccccc1)CN1c2ccccc2Sc2ccccc21 (stereo not drawn) | 9 | 1 | 0 | 0
Cc1nc(Nc2nc(-c3ccccc3)cc(=O)[nH]2)nc2ccccc12 | 4 | 0 | 0 | 7
O=c1c(Cl)c(Cl)cnn1-c1cccc(C(F)(F)F)c1 | 10 | 0 | -1 | 18
COc1ccc(Br)cc1/C=C/C(=O)c1cccc(NC(C)=O)c1 | 13 | 0 | 4 | 75*
SMILES | MITF inh | FBW7 act | GPR151 activ | TEAD-YAP inh
Cc1nc2cc(-c3cccc(F)c3)nn2c(C)c1CCC(=O)O | -3 | 0 | -3 | 43*
CC(C)(C)c1ccc(OCCCC(=O)Nc2ccc3c(c2)OCCO3)cc1 | -11 | 0 | -1 | 1
O=C(Cc1ccc(N2CCC(NCCn3ccnc3)CC2)cc1)N1CCCC1 | 1 | 0 | 0 | -9
COc1ccc2cc3cc(C(=O)NCCCN4CCCCCC4)oc3nc2c1 | -15 | -1 | 0 | -14
COC(=O)c1cc2sccc2n1CC(=O)Cc1ccc(OC)cc1OC | 14 | 0 | -1 | 50*
O=[N+]([O-])c1cc(-c2cnc3ccccc3n2)ccc1N1CCCCCC1 | 15 | 1 | -1 | 71*
CCN(CCC(=O)Nc1ccc(F)cc1)Cc1ccccc1 | 4 | 0 | -1 | 4
O=C(Nc1nccs1)c1cc2c(s1)CCCC2 | 0 | 0 | -10 | 65*
O=C(Nc1ccc(S(=O)(=O)NCc2cccnc2)cc1)c1ccco1 | 6 | 2.1* | 0 | 14
COc1ccc(/C=C/C(=O)OC2CCCCC2=O)cc1OC (stereo not drawn) | 4 | 0 | -2 | -3
CC(=O)c1ccc(NC(=O)c2cnn3ccccc23)cc1 | 3 | 0 | -5 | 91*
OCCNc1nc(Nc2ccc(N3CCOCC3)cc2)nc2c1ncn2-c1ccsc1 | 2 | 0 | 0 | 60*
Oc1ccc2oc(-c3ccccc3)nc2c1 | 7 | 0 | -3 | 49*
CCCCNC(=O)C(=O)NCC1OCCc2ccccc21 (stereo not drawn) | 9 | 0 | -1 | -5
Cc1ccc2c(c1)-c1c(ssc1=S)C(C)(C)N2C(=O)CSc1nc(C)cc(C)n1 | -7 | 0 | 2 | 3
c1cc(Cn2cncn2)cc(Nc2nccc(-c3cncc(N4CCOCC4)c3)n2)c1 | 14 | 1 | 0 | 92*
CC(C)(C)NC(=O)c1ccc2c(c1)N(CC(=O)Nc1cccc(Cl)c1)C(=O)C(C)(C)O2 | -5 | 0 | 0 | -4
Cc1cc(NS(=O)(=O)c2ccc(NC(=O)CCCOc3ccc(Cl)cc3)cc2)no1 | 1 | 2.9* | 2 | 4
CCCCN(C)C(=O)CSc1nc2ccccc2c(=O)n1CC1CCC(C(=O)NCCc2ccccc2)CC1 (stereo not drawn) | 20 | 1.9* | -2 | -19
COc1cc(C(=O)NN2C(=O)c3ccccc3C2=O)cc(OC)c1OC | -2 | 0 | 0 | 52*
O=c1c(Cl)c(Cl)cnn1Cc1ccccc1Cl | 13 | 1 | 1 | 33*
COc1ccc(C(NC(=O)c2cccc(OC)c2)c2cc(Cl)c3cccnc3c2O)cc1 (stereo not drawn) | 10 | 0 | -1 | 1
CC(=O)C1=C(O)C(=O)N(CCO)C1c1ccccc1F (stereo not drawn) | -4 | 0 | 1 | -4
CCN(CC)c1ncnc2c1cnn2-c1cccc(C)c1 | 4 | 0 | 1 | 60*
O=C(NCCN1CCOCC1)c1cccc(-c2ccc(N3CCOCC3)nc2)n1 | -7 | 0 | 2 | -1
SMILES | MITF inh | FBW7 act | GPR151 activ | TEAD-YAP inh
COC(=O)c1cc(COC(=O)c2cccc(S(=O)(=O)NCc3ccccc3)c2)oc1C | 11 | 0 | 0 | -5
Oc1c(C(c2ccccc2Cl)N2CCCCC2)ccc2cccnc12 (stereo not drawn) | 26 | -1 | -1 | 87*
O=C(NCCC1=CCCCC1)c1ccc2c(c1)C(=O)N(c1ccccn1)C2=O | 10 | 1 | -1 | 10
CCc1ccc2nc3sc(C(=O)NCc4ccco4)c(N)c3cc2c1 | 41 | 0 | -1 | 53*
Cc1cnc(Nc2cnccn2)nc1NCc1cccc(C(F)(F)F)c1 | 8 | 0 | 2 | 46*
Cc1ccc2nc(-c3ccc(NC(=O)CSc4ncn[nH]4)cc3)sc2c1 | 4 | 0 | -2 | 73*
CC(C)N(Cc1nc(-c2ccc(Cl)cc2)no1)C(=O)CC(C)(C)C | 6 | 1 | 0 | -1
